High-throughput results from PubChem BioAssay.
Rows were chosen to be rich in hits. Some 21% of all compounds tested hit in one or more screens of this group.
NS1 function inh – qHTS Assay for Inhibitors of Influenza NS1 Protein Function; Potency, µM (titrated, usually from 46.1 µM), without a hit: top-dose activity, positive = more growth; actives 0.4% (n = 270,000); AID 2326, 2010; calls by dose curve; also: potency is read from the fitted curve at half-maximal effect; actives are rising curves; nearly all actives have a fitted effect of over 50% in size
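S. cerevisiae expressing influenza A NS1, grown in glucose, washed, then diluted 1:100 into pH 6.0 -URA galactose medium with 23 nl compound. Growth recovery read as OD600; NS1-free strain serves as control.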
CHX counter – Cycloheximide Counterscreen for Small Molecule Inhibitors of Shiga Toxin | cell reporter, cycloheximide protein synthesis inhibition counterscreen | max response, % | actives 12% (n = 300,000) | AID 2314, 2010; in the data active = max response mostly above about 13%, no sharp cut-off; inactive = mostly below about 14%; also: read at 38.3 µM for the half of the compounds with a filed dose; 0% is about no effect
Pf growth 96h – Primary qHTS for delayed death inhibitors of the malarial parasite plastid, 96 hour incubation. P. falciparum luciferase reporter growth, 96 h. Potency, µM (doses to about 28.7 µM), inactives show top-dose activity change, negative = inhibition, usual class: inhibitors. actives 6.9% (n = 320,000). AID 504834, 2011; also: potency is read from the fitted curve at half-maximal effect; % is scaled to controls: 0 for no effect and ±100 for the full control effect
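Cell-based qHTS: luciferase-tagged P. falciparum in erythrocytes (2% hematocrit, 0.05% parasitemia final) incubated with compounds for 96 hours, 37 C, 5% CO2; luciferase detection reagent then added and luminescence measured.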
Sm TGR block – qHTS Assay for the Inhibitors of Schistosoma Mansoni Peroxiredoxins; AID 485364, 2010; purified TGR, DTNB reduction, TNB absorbance 405 nm; actives 3% (n = 360,000); Schistosoma mansoni thioredoxin glutathione reductase (TGR), Q962Y6; Potency, µM (top dose mostly 114 µM), for inactives: at the top dose activity change, negative = inhibition, hits mostly inhibitors; also: potency is read from the fitted curve at half-maximal effect; % is scaled to controls: 0 for no effect and ±100 for the full control effect; nearly all actives have a fitted effect of over 60% in size
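First, TGR (20 nM dispensed) and NADPH were mixed with compound. Second, a 15 min room-temperature incubation followed. Third, further NADPH and then DTNB were added to start the reaction. Finally, TNB absorbance was monitored kinetically.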
Shiga inhibitor – A qHTS for Small Molecule Inhibitors of Shiga Toxin | Vero cells, Shiga toxin protein synthesis inhibition reporter | inhibition, % at 38.7 µM | actives 9.2% (n = 290,000) | AID 2315, 2010; in the data active = inhibition mostly above about 28%, no sharp cut-off; inactive = mostly below about 43%; also: 0% is about no effect
Pf growth 48h – Primary qHTS for delayed death inhibitors of the malarial parasite plastid, 48 hour incubation; P. falciparum luciferase growth in erythrocytes, 48 h; Potency, µM (titrated, usually from 28.7 µM), for the others: top-dose activity change, negative = inhibition, actives largely listed as inhibitors; actives 5.9% (n = 310,000); AID 504832, 2011; also: potency is read from the fitted curve at half-maximal effect; % is scaled to controls: 0 for no effect and ±100 for the full control effect
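Cell-based growth assay: transgenic P. falciparum expressing firefly luciferase, cultured in red cells within RPMI 1640 containing 0.5% w/v Albumax, 24 mM bicarbonate and gentamycin. A drop in luciferase activity indicates inhibition.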
* marks the source's active call; other numbers are inactive results; ? = inconclusive; . = not tested or not shown; [ ] = remark or other dose. Unless noted, calls follow the shape of the dose curve; as a rule, active = well fitted curve in the direction sought with a large enough effect; inconclusive = small, poorly fitted or top-dose-only effect, or another doubt; inactive = no such curve, though single readings can be large; an effect the other way counts as inactive or inconclusive.

SMILES	NS1 function inh	CHX counter	Pf growth 96h	Sm TGR block	Shiga inhibitor	Pf growth 48h
Cc1cccnc1NC(=O)CNC(=O)c1ccccc1	.	.	5%	0%	.	-1%
CC(C)[C@H](NC(=O)N1c2ccccc2NC(=O)[C@@H]1C(C)C)C(=O)N[C@@H](Cc1c[nH]c2ccccc12)C(=O)O	15%	-1	?	-2%	-2	?
CCCCNc1nc(N(C)c2ccccc2)nc(-n2ccnc2)n1	-151%	-3	0%	8%	-3	17µM*
COC(=O)c1ccc(NC(=O)c2cccc(NC(=O)c3ccccc3)c2)cc1	7%	-1	8.3µM*	-1%	52	-16%
CCOC(=O)Nc1nnc(-c2cccc(OC)c2)s1	-17%	15*	.	?	23	-24%
O=C(NCCCO)c1cc2c(cn1)[nH]c1ccccc12	-2%	27*	69%	8%	43	63%
CN1CCN(C2=Cc3ccccc3Sc3cc(F)c(Cl)cc32)CC1	-20%	-3	?	0%	-12	5.2µM*
COc1ccc(-c2nc(CSCC(=O)NCc3ccc4c(c3)OCO4)c(C)o2)cc1	-12%	-4	5.9µM*	-21%	-14	.
O=C(NCc1ccc(Cl)cc1)c1n[nH]c([N+](=O)[O-])c1Cl	-10%	45*	-8%	.	61*	?
Cc1c(OC(C)C(=O)NCCCN2CCOCC2)ccc2c1oc(=O)c1ccccc12 (stereo unspecified)	-12%	-3	?	-2%	-8	?
CCCCNc1ncnc2c1cnn2-c1ccccc1	-99%	61*	12µM*	11%	92*	117%
Nc1c(C(=O)c2ccc(Br)s2)oc2ccccc12	-70%	23*	176%	-19%	37	34%
COc1ccc(C2N(c3cc(C)on3)C(=O)C3CCCN32)cc1 (stereo unspecified)	6%	-6	3.3µM*	12%	-9	-32%[1.15 µM]
CCc1ccccc1OCC(=O)Nc1ccc(N2CCCC2)cc1C	.	.	2.6µM*	16µM*	.	5.2µM*
CC(=O)N1CCN(S(=O)(=O)c2cccc(C(=O)Nc3nc4c(s3)CCCC4)c2)CC1	5%	15	?	-15%	-7	.
COCCNC(=O)c1cccc(C)c1[N+](=O)[O-]	2%	-3	?	2%	-12	28%
CC(C)C(=O)N1CCN(c2ccc(NC(=O)c3ccc([N+](=O)[O-])o3)cc2Cl)CC1	.	-13	?	0%	-39	8%
Cc1cccc(NC(=O)CSC2=Nc3ccccc3C3=NC(CCC(=O)NCc4ccc(F)cc4)C(=O)N23)c1 (stereo unspecified)	.	.	.	3%	.	.
COc1ccc(-c2noc(-c3ccccc3C(=O)Nc3cccc(OC)c3)n2)cc1	7%	3	?	?	24	?
O=C(COc1ccc(F)cc1)N1c2ccccc2CCc2ccccc21	-11%	-4	?	-2%	-9	?
O=C(Nc1ccc(-c2ccco2)cc1)C1CCCN(Cc2ccc(CO)o2)C1 (stereo unspecified)	8%	9	1%	-24%	-5	?
O=C(Cc1cccc(NC(=O)C2CCN(C(=O)c3ccccc3)CC2)c1)Nc1cccc(C(=O)N2CCCC2)c1	.	.	-4%	-11%	.	?
CCn1c2ccccc2c2cc(/C=N/n3cn[nH]c3=S)ccc21	-126%	1	8.3µM*	-20%	-8	?
O=C(O/N=C(/c1ccccc1)c1ccncc1)c1cccc(F)c1	.	-7	?	-20%	-34	13%
Cc1cc(N2CCN(C(=O)c3ccco3)CC2)n2nc(C)c(-c3ccccc3)c2n1	5%	11	-29%	0%	3	12µM*
Cc1ccc(SCC(=O)Nc2ccc(N3CCN(C)CC3)c(F)c2)c(C)c1	9%	24*	?	.	37	?
CSc1cccc(NC(=O)CCC(=O)O)c1	-3%	7	18%	0%	12	17%
COc1ccc(OC)c(NC(=O)c2cccc(C)c2[N+](=O)[O-])c1	-7%	-1	1.7µM*	-7%[57.1 µM]	26	9%
Clc1cccc(Nc2ncnc3c2cnn3-c2ccccc2)c1	-105%	40*	?	1%	45*	-69%
